This note sets out measurements from PubChem BioAssay (Tox21).

Inconclusive results are not listed. A number with no mark means an inactive call. Activity calls are given as the source filed them. The call rests on the fitted dose curve; in most records, active means well fitted inhibition curve with a large enough effect in the repeat runs; inconclusive means weak or mixed curves; inactive means no such curve, though single readings can be large or run the other way.
On the % scale 0 is the no-effect control and ±100 the full control effect; potency means the concentration at half of the fitted maximal effect.

Chain of Cytochrome P450 3A4 (Homo sapiens) (P08684 whole entry, looked up): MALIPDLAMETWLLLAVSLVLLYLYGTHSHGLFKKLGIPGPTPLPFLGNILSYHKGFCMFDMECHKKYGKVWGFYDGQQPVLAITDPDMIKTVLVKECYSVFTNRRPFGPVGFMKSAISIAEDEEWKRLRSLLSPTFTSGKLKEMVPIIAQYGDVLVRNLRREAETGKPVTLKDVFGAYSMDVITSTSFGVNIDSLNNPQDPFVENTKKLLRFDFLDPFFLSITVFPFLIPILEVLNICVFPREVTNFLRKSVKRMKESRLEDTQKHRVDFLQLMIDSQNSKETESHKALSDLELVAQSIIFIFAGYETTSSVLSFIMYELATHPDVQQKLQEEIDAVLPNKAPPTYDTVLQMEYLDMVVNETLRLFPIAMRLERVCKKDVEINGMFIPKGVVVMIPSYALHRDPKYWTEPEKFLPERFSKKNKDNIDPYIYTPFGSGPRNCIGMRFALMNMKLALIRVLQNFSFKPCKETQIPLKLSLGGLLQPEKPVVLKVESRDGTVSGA

The assay concerns the target Cytochrome P450 3A4 (Homo sapiens) (UniProt P08684). Put plainly: Cytochrome P450 Family 3 Subfamily A Member 4 (CYP3A4) small molecule antagonists: luciferase reporter qHTS assay (AID 1671201). Further: nearly all actives have a fitted effect of over 50% in size. The note with it: P450-Glo CYP3A4 enzyme, luciferin luminescence, 1 h; series mostly up to 115 µM; activity change, negative = inhibition: at the top concentration. In short, it runs like this: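 Enzyme and proluciferin substrate are mixed with test chemicals for 10 min, then NADPH regeneration system drives turnover for 1 h at room temperature. A detection reagent halts the reaction; luminescence after 20 min gives relative activity.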
On the technique in general: Reporter assays use an easily measured gene product as a stand-in for the process of interest.
In the case of `CC(C)(c1ccc(O)c(-c2ccccc2)c1)c1ccc(O)c(-c2ccccc2)c1`, the Potency was 5.03 µM (active).
On the same count and under the same terms, the value for `Fc1ccc(Oc2ccnc3cc(Cl)cc(Cl)c23)cc1` was 63.3 µM (active).
For `N#CCCC(Br)(C#N)CBr` (stereo unspecified), the “activity change, negative = inhibition” value was -31.3%.
On the same count and under the same terms, with `COc1cc(C=O)cc2c1[C@H](COC(N)=O)[C@]1(OC(C)=O)ON2C[C@H]2[C@@H]1N2C(C)=O` the figure was -21.7%.
`O=c1ssc(Cl)c1Cl`: the Potency is 63.3 µM (active).
Turning to `C[C@]12CC[C@@H]3c4ccc(OC(=O)N(CCCl)CCCl)cc4CC[C@H]3[C@@H]1CC[C@@H]2O`, the “activity change, negative = inhibition” value is 50.1% [at 52.9 µM].
With `C=CC(=O)OCCCCOC(=O)C=C`, the “activity change, negative = inhibition” value was -16.1%.
On to `O=[N+]([O-])c1cc(Cl)ccc1Cl`, for which the “activity change, negative = inhibition” value is 32.2%.
Consider `ClCc1ccccc1CCl`, for which the “activity change, negative = inhibition” value was 4.59%.
For `NC(=O)CCl`, the “activity change, negative = inhibition” value was 6.54%.
On to `CC1(c2ccc(Oc3ccccc3)cc2)OC(=O)N(Nc2ccccc2)C1=O` (stereo unspecified), for which the Potency is 11.3 µM (active).
The same measure, in the same setting: with `COC(=O)N(C(=O)N1COC2(C(=O)OC)Cc3cc(Cl)ccc3C2=N1)c1ccc(OC(F)(F)F)cc1` (stereo unspecified) the figure was 5.49 µM (active).
Turning to `Cc1c(Cl)c(=O)oc2cc(OP(=O)(OCCCl)OCCCl)ccc12`, the “activity change, negative = inhibition” value was -17.8% [at 52.9 µM].
With `CCC(C)(C)C(=O)OC1=C(c2ccc(Cl)cc2Cl)C(=O)OC12CCCCC2`, the Potency was 14.2 µM (active).
The same measure, in the same setting: the value for `C[C@H]1O[C@@H](O[C@H]2[C@@H](O)C[C@H](O[C@H]3[C@@H](O)C[C@H](O[C@H]4CC[C@@]5(C)[C@H](CC[C@@H]6[C@@H]5CC[C@]5(C)[C@@H](C7=CC(=O)OC7)CC[C@]65O)C4)O[C@@H]3C)O[C@@H]2C)C[C@H](O)[C@@H]1O` was “inactive”.
With `CCC(C)c1cc(C(C)(C)C)cc(-n2nc3ccccc3n2)c1O` (stereo unspecified), the “activity change, negative = inhibition” value was -24.4% [at 52.9 µM].
